Reference: PubChem BioAssay AID686979 (National Center for Advancing Translational Sciences (NCATS), 2013)
The whole screen tested about 420,000 compounds, of which about 50,000 (12%) were called active. Roughly 26% stayed inconclusive and do not appear here. Calls follow the shape of the dose curve; as a rule, active = well fitted inhibition curve with a large enough effect; inconclusive = small, poorly fitted or top-dose-only effect; inactive = flat fitted curve, though single readings scatter. What follows is part of a selection rich in actives, with near analogues and random picks from the rest. Where a call stands in place of a potency, no number is given.

test: qHTS for Inhibitors of human tyrosyl-DNA phosphodiesterase 1 (TDP1): qHTS in cells in presence of CPT; conditions: chicken DT40 Tdp1-/-;hTDP1 cells + 20 nM CPT, ATP luminescence, 48 h; series mostly up to 46.2 µM; also: nearly all actives have a fitted effect of over 55% in size
Description: Human tyrosyl-DNA phosphodiesterase 1 (TDP1) is a novel repair gene, and we propose to use it as a new target for anticancer drug development. TDP1 is not an essential protein, but under treatment with topoisomerase I poison (camptothecin: CPT), TDP1 works as a critical factor for cell survival. To directly identify novel TDP1 inhibitors active in a cellular environment, we have knocked-out the Tdp1 gene in chicken DT40 cells (Tdp1-/-) and generated a complemented counterpart cells that contains a stable transfection of the human TDP1 gene (Tdp1-/-;hTDP1 cells). For the primary screen, Tdp1-/-;hTDP1 cells will be exposed to small molecules in the presence or absence of CPT, and their growth kinetics will be evaluated after 48 hours by measuring ATP activity. […] The hit compounds will then be evaluated in the presence or absence of CPT using Tdp1-/- cells. […] In tertiary assays, biochemical gel-based assays will be used to assess whether the hit compounds specifically target TDP1. To this end, we have screened this cell line against the MLSMR in two primary screens. In one screen we add CPT and in the other we screen in the absence of CPT; this AID represents the screen where CPT was present. NIH Chemical Genomics Center [NCGC] NIH Molecular Libraries Probe Centers Network [MLPCN] MLPCN Grant: MH095538 Assay Submitter (PI): Yves Pommier, NCI
DT40-hTDP1 cells with 20 nM Camptothecin (add 20 microL of 1 mM CPT stock in 1 L of cell culture medium) were dispensed at 400 cells/5microL/well in tissue culture treated 1536-well white wall/solid bottom assay plates (Greiner Bio-One North America, NC, U.S.A.) using a Multidrop Combi 8 channel dispenser (Thermo Fisher, Waltham, MA, USA). 23 nL compounds and controls were transferred using the pin tool (Kalypsys, San Diego, CA, USA) to the assay plates. The assay plates were then incubated at 37 masculineC for a minimum 48 hr. Three microL of Cell Titer Glo solution was added to the plates and incubated at RT in dark for 30 min. Luminescence was read using ViewLux (Perkin Elmer) with 1 sec exposure slow speed, high gain and 2x binning.
Potency is read from the fitted curve at half-maximal effect.

SMILES	Potency
COc1ccccc1C(=O)COC(=O)CSCC(=O)Nc1cc(C)on1	inactive
COc1ccc(C2=NN(C(C)=O)C(c3ccccc3)C2)cc1 (stereo unspecified)	inactive
CNS(=O)(=O)c1cccc(C(=O)OCC(=O)N2c3ccccc3NC(=O)C2(C)C)c1	inactive
N#C/C(=C\c1ccccc1C(F)(F)F)C(=O)Nc1ccccc1F	inactive
CCN(CC)C(=O)C1=C(C)N(Cc2ccc(F)cc2)C(=O)C(CC(=O)NCc2cccc3ccccc23)C1 (stereo unspecified)	inactive
O=c1oc(-c2ccco2)nc2sc3c(c12)CCCCC3	inactive
COCCCNC(=O)C1CC(=O)N(CCc2ccc(F)cc2)C1 (stereo unspecified)	inactive
Cc1c(Cl)cnc(NC(=O)COC(=O)C2CCCC2)c1Cl	inactive
C#CCOCCOCCOCCNc1nc(N2CCN(C(=O)[C@H](CCCCN)n3cc(CCC(=O)O)nn3)CC2)nc(N2CCN(C(=O)[C@H](CCCCN)n3cc(CC(C)O)nn3)CC2)n1 (stereo partly specified)	inactive
CCOC(=O)c1ccccc1OC(=O)Oc1ccccc1C(=O)OCC	inactive
COc1ccc(NC(=O)CSc2nnc(C3CC3)n2C)cc1S(=O)(=O)N1CCCCC1	inactive
O=C(COC(=O)Cc1ccc(Cl)cc1Cl)NCc1ccco1	inactive
O=C(Cc1ccsc1)N1CCN(S(=O)(=O)c2cc(C(F)(F)F)cc(C(F)(F)F)c2)CC1	inactive
O=C(NC(CC(=O)N1CCN(c2ccccc2)CC1)c1ccccc1)c1ccccc1Cl (stereo unspecified)	inactive
CCN(CC)CCNC(=O)c1ccc(NS(=O)(=O)c2ccc3c(c2)OCCO3)cc1	inactive
COCCNC(=O)C1C(=O)Nc2ccccc2C(=O)N1c1ccc2c(c1)OCCO2 (stereo unspecified)	inactive
O=C(c1cccnc1)N1CCN(S(=O)(=O)c2cccs2)CC1	inactive
Cc1ccc(S(=O)(=O)Nc2nc(C)cc(-n3nc(C)cc3C)n2)cc1	inactive
COc1cc(CNC(=O)c2cc3n(n2)CCCN(Cc2cccc(F)c2)C3=O)cc(OC)c1OC	16.4 µM (active)
CN1C/C(=C/c2cccs2)C(=O)/C(=C\c2cccs2)C1	inactive
Cc1nnc(C(=O)NC(C)(C)c2nc(C(=O)NCc3ccc(F)cc3)c(O)c(=O)n2C)o1	inactive
COCCn1c(=O)c(-c2ccc(OC)cc2)nc2cnc(Oc3cccc(Cl)c3)nc21	inactive

SMILES	Potency
Cc1ccc(C(=O)O/N=C(\N)c2ccccn2)cc1Cl	inactive
COc1ccc(-c2csc(Cc3nc(O)cs3)n2)cc1	18.4 µM (active)
Cc1nc2c(OCc3ccc(Cl)cc3Cl)cccn2c1N(C)CC1CC1	16.4 µM (active)
COc1ccc(-c2nc3c4ccccc4n(CC(=O)Nc4ccc(C(C)=O)cc4)c(=O)n3n2)cc1	inactive
Cc1ccc(/C=C2\SC(=S)N(CCC(=O)Nc3ccc(O)cc3)C2=O)cc1	inactive
CCCCC(CCCC)c1ccc(C=Nc2ccc(/C=C/c3ccnc4ccccc34)cc2)cc1	17.8 µM (active)
O=C(NC(=S)N1CCCCC1c1cccnc1)c1ccccc1 (stereo unspecified)	inactive
O=C(NCc1cccnc1)C12CC3CC(CC(C3)C1)C2	inactive
CC(=O)c1cccc(-c2cnc3c(NC=O)cc(-c4ccc(N(C)C)cc4)cn23)c1	7.31 µM (active)
CC(C)(C)c1ccc(C(=O)N2CCC(C(=O)N3CCCCC3)CC2)cc1	inactive
CCOc1cc(/C=N/O)ccc1OCc1ccccc1F	inactive
CCN(CC)C(=O)CSc1nc2ccsc2c(=O)n1Cc1ccccc1Cl	18.4 µM (active)
CCOC(=O)C1=NN(c2ccc(Cl)cc2)/C(=C/C2=NCCc3cc(OC)c(OC)cc32)S1	inactive
Cc1ccc(S(=O)(=O)N(CC(=O)Nc2ccc(Cl)cc2Cl)c2ccccc2C)cc1	18.4 µM (active)
Cc1ccccc1NC(=O)Cc1nc(COC(=O)c2cccnc2Cl)cs1	inactive
C/C(Cc1ccccc1)=N\NC(=O)CNC(=O)c1ccccc1Cl	inactive
CC(=O)c1sc(NC(=O)c2ccc(C)cc2)nc1C	inactive
Cc1ccsc1C(C(=O)NC1CCCCC1)N(C(=O)Cc1cccs1)C1CC1 (stereo unspecified)	20.6 µM (active)
CC(C)CC[n+]1ccn(C2=C([O-])c3ccccc3C(=O)/C2=N\S(=O)(=O)c2ccccc2)c1	11.6 µM (active)
CC(Sc1nnc(CNC(=O)c2ccccc2F)n1C)C(=O)Nc1nccs1 (stereo unspecified)	inactive
COc1cccc(NC(=O)CSc2nnc(-c3cccnc3)o2)c1	inactive
CC1CCCCN1S(=O)(=O)c1ccc(S(=O)(=O)N(CC(=O)Nc2ccccc2)Cc2cccs2)cc1 (stereo unspecified)	25.9 µM (active)

SMILES	Potency
CC(=O)c1cc(CN2CCC(n3nccc3NC(=O)c3ccccc3Cl)CC2)cs1	inactive
COc1ccc(CNC(=O)Cn2nnc(-c3ccccc3F)n2)cc1	inactive
CCO[C@H]1OC(C(=O)N2CCOCC2)=C[C@@H](c2ccc3c(c2)OCO3)[C@@H]1CCCO	inactive
Cc1cc(Cl)ccc1NNC(=O)c1snnc1C	inactive
CC(=O)N1CCN(c2cccc(C)c2C)CC1	inactive
Cc1nc2cc(NC(=O)[C@@H]3C[C@@H](Sc4ccccn4)CN3Cc3ccccc3C)ccc2s1	inactive
C=Cc1ccc(Cn2c(C(=O)OC)cc3sc(C)cc32)cc1	inactive
O=C1NC(=O)C(CCc2ccccc2)(c2ccccc2)N1 (stereo unspecified)	inactive
COc1cccc(OC)c1C(=O)NC(=S)NCc1ccco1	inactive
Cc1ccc2nc(N3C(=O)C(O)=C(C(=O)c4ccco4)C3c3cccc(O)c3)sc2c1 (stereo unspecified)	inactive
CC(Oc1cccc(NC(=O)c2cccs2)c1)C(=O)c1ccccc1 (stereo unspecified)	inactive
Cc1occc1C(=O)Nc1cccc(S(=O)(=O)N2CCOCC2)c1	inactive
CC(C)(C)n1nc2c(c1NC(=O)c1cc3ccccc3o1)CSC2	inactive
COc1ccc(-n2c(=O)c3ccccc3n(Cc3ccccc3Cl)c2=O)cc1	inactive
COCCN1C2=C(COC(C)(C)C2)C(=S)NC1c1ccccc1 (stereo unspecified)	inactive
CC(C)Sc1nnc([C@H](Cc2ccccc2)NC(=O)OC(C)(C)C)o1	inactive
CCOc1ccc(NC(=O)C(CC(C)C)N2Cc3ccccc3C2=O)cc1 (stereo unspecified)	inactive
Cc1nn(CC(=O)NCC2CCCO2)c(=O)c2cc3ccccc3n12 (stereo unspecified)	inactive
Oc1ccc(-c2nc3ccccc3nc2-c2ccc(O)cc2O)c(O)c1	inactive
CC(=O)Nc1cccc(NC(=O)CSc2nccn2Cc2ccc3c(c2)OCO3)c1	inactive
CCCSC(=S)NC1CCS(=O)(=O)C1 (stereo unspecified)	16.4 µM (active)
Cc1ccc(NC(=O)c2cccnc2C(=O)Nc2ccc(C)cc2)cc1	inactive

SMILES	Potency
Cc1ccc(CNC(=O)CCC(=O)N2CC(C)Sc3ccccc32)cc1 (stereo unspecified)	inactive
CCOC(=O)C1=C(c2ccccc2)O/C(=C(/C(=O)OC)C(F)(F)F)S1	inactive
COC(=O)c1cc(NC(=O)c2cccnc2)ccc1N1CCOCC1	inactive
CCOC(=O)C1CCN(S(=O)(=O)c2ccc3c(c2)N(C)C(=O)CC(=O)N3C)CC1	inactive
Oc1ccc(N2CCN(C(=S)NCc3ccccc3)CC2)cc1	11.6 µM (active)
O=C1NC(c2ccccc2)CCC1(Cl)Cl (stereo unspecified)	inactive
O=C(Oc1cccc(C(=S)N2CCOCC2)c1)c1cccc(Cl)c1	inactive
CCc1noc(C)c1C(=O)Nc1nc2ccc(OC)cc2s1	inactive
O=C(COc1ccc(S(=O)(=O)N2CCCC2)cc1[N+](=O)[O-])N1CCCCC1	inactive
COCCn1c(C)cc(C(=O)COC(=O)CNC(=O)c2ccco2)c1C	inactive
CCOc1ccc2nc(NCCNC(=O)C(C)(C)C)c(C)cc2c1	inactive
COc1cc(/C=N/NC(=O)Cc2ccccc2)cc(OC)c1OC	inactive
COc1cc(NC(=O)c2ccc(-c3csc(C)n3)cc2)c(OC)cc1Cl	inactive
CCOC(=O)C(C)n1cnc2c(nnn2-c2cccc(OC)c2)c1=O (stereo unspecified)	inactive
O=C(c1ccccc1)c1cc(-c2ccccn2)c(N2CCOCC2)s1	inactive
C=CCC[C@H](Cc1ccc(F)cc1)C(=O)OC[C@H](C)NC(=O)[C@H](CC=C)CC(=O)N(CCO)Cc1ccccc1	14.6 µM (active)
COC(=O)CNC(=O)c1cc(-c2ccncc2)nc2ccccc12	inactive
O=C(C[n+]1cc(-c2ccc(Cl)c(Cl)c2)n2c1CCC2)c1cccs1	10.3 µM (active)
CCN(CC(=O)N1CCCC1)S(=O)(=O)c1ccc(F)cc1	inactive
C/C(=N\NC(=O)c1ccccc1F)c1ccccn1	3.26 µM (active)
Cc1nn(CC(=O)N2CCCCC2)c(=O)c2nn(-c3ccccc3)c(C)c12	inactive
COc1cc(OC)cc(C(=O)N[C@H](C(=O)Nc2nc3ccccc3[nH]2)C(C)C)c1	1.64 µM (active)

SMILES	Potency
O/N=C(\C[n+]1ccccc1)c1ccc(Br)cc1	inactive
O=C(O)CCc1cccnc1	inactive
CC(NC(=O)c1cccc(S(=O)(=O)N2CCc3ccccc3C2)c1)c1ccco1 (stereo unspecified)	inactive
Cc1cc(OCC(=O)N2CCN(c3ncccn3)CC2)ccc1Cl	inactive
COc1ccc(/C(C)=N\NC(=O)c2ccc(-c3ccccc3)cc2)c(F)c1	inactive
CCS(=O)(=O)Nc1ccc(C2=NN(C(C)=O)C(c3cccs3)C2)cc1 (stereo unspecified)	4.11 µM (active)
Cc1ccccc1-c1nc(SCC(=O)N(C)c2ccccc2)c2c(=O)n(C)c(=O)n(C)c2n1	20.6 µM (active)
Cc1ccccc1C(=O)NC(=S)Nc1ccc(N2CCN(C(=O)c3ccccc3)CC2)cc1	10.3 µM (active)
COc1ccc(CCNC(=O)COC(=O)c2ncc(Cl)c(Cl)c2Cl)cc1OC	inactive
CCN1CCN(C(=O)N(Cc2ccc(Cl)cc2)S(=O)(=O)c2ccc(C)cc2)CC1	inactive
Cc1cc(NC(=O)CSc2nc(=O)cc(N)n2-c2ccc(F)cc2)no1	inactive
Cc1ccc(NC(=O)Nc2cccc(C(F)(F)F)c2)nc1	inactive
Cc1cccc2cc(CN(C(=O)c3cccs3)c3ccccc3)c(=O)[nH]c12	inactive
CC(C)(C)C1CCc2c(sc(NC(=O)c3ccccc3F)c2C(=O)N2CCCCC2)C1 (stereo unspecified)	16.4 µM (active)
CC(=O)c1c(OCC(=O)N(C)C2CCCCC2)ccc2c(C)cc(=O)oc12	inactive
COc1cc(OC)cc(-c2nc3nc(C)c(CCC(=O)Nc4ccc(C)cc4)c(C)n3n2)c1	inactive
Cc1ccc(C(=O)Nc2ccc(C(=O)O)cc2)cc1S(=O)(=O)Nc1ccccc1	inactive
COc1cccc(N2CC(NC(=O)/C=C\c3ccccc3)CC2=O)c1 (stereo unspecified)	inactive
